Most compounds without a hit are left out; they make up all but 3.9% or so of the library.
Anthrax LF prot – Bacillus anthracis LF protease inhibitors, primary screen, biochemical, multiplex microsphere, MLPCN library; 0.12% of 360,000 active; Lethal factor (Bacillus anthracis), P15917; multiplex microsphere protease cleavage assay; inhibition, % at 10 µM; note: plate controls were buffer without enzyme for full effect and enzyme alone for no effect
Autofluor counter – flagged as autofluorescent in microsphere protease counterscreen. compound autofluorescence counterscreen, microsphere flow cytometry; hits give high values. fluorescence intensity (test concentration not listed). 3.1% of 360,000 active; in the data active = fluorescence intensity above about 16000; inconclusive = no clear call, values can overlap the other calls
BoNT A protease – BoNT/A light chain protease inhibitors, primary screen, biochemical, flow cytometry, MLPCN library. AID 588499, 2011. 0.17% of 360,000 active. inhibition, % at 10 µM. multiplex microsphere protease substrate cleavage. Botulinum neurotoxin type A light chain protease (Clostridium botulinum A str. ATCC 3502); note: plate controls were buffer without enzyme for full effect and enzyme alone for no effect
BoNT F protease – BoNT/F light chain protease inhibitors, primary screen, biochemical, flow cytometry, MLPCN library; Botulinum neurotoxin type F light chain protease (Clostridium botulinum); Multiplex microsphere protease cleavage assay; inhibition, % at 10 µM; 0.22% of 360,000 active; AID 588497, 2011; in the data active = inhibition above about 35%, passing the limit was not always enough; inconclusive = no clear call, values can overlap the other calls; note: plate controls were buffer without enzyme for full effect and enzyme alone for no effect
SARS 3CLpro inh – SARS-CoV 3CLpro protease inhibitors, primary screen, biochemical, quenched FRET; recombinant SARS-CoV 3CLpro, quenched FRET peptide cleavage; inhibition, % at 6 µM; 0.14% of 290,000 active; AID 1706, 2009; in the data active = inhibition above about 12%
CCHF vOTU inh – CCHFV vOTU protease inhibitors, primary screen, biochemical, Pep-AMC substrate, fluorescence; Crimean-Congo hemorrhagic fever virus L polyprotein viral ovarian tumor (vOTU) protease …; inhibition, % at 11.5 µM; 0.55% of 370,000 active; AID 651958, 2012; in the data active = inhibition above about 30%; note: 0% = vehicle wells with enzyme and 100% = no enzyme wells
Starred values were filed as active, the others as inactive; ? = inconclusive; . = not tested or not shown. Cut-off read from the data, not from the text of the source, unless noted: active = inhibition above about 30%; inconclusive = no clear call, values can overlap the other calls; inactive = below that.

SMILES	Anthrax LF prot	Autofluor counter	BoNT A protease	BoNT F protease	SARS 3CLpro inh	CCHF vOTU inh
CCc1ccc(OCC(=O)Nc2cc(S(=O)(=O)CC)ccc2O)cc1	0	17897*	4	4	2	-13
CCOC(=O)N1CCC(NC(=O)CCc2c(C)nc3ncnn3c2C)CC1	-1	22017*	?	1	-2	-6
CCOc1ccc(OCC)c(NC(=O)C2CCCN(c3ncccn3)C2)c1 (stereo unspecified)	-6	7567	0	-12	7	-4
O=C1NC(c2cccc3ccccc23)Nc2ccccc21 (stereo unspecified)	-1	4278	0	0	.	-12
Cc1nc2ccccc2c2oc(C(=O)N3CC(C)CC(C)C3)cc12 (stereo unspecified)	-1	5918	0	-5	-6	17
Cc1c(C(=O)Nc2ccccc2-c2ccccc2)cccc1[N+](=O)[O-]	-10	20236*	4	3	3	5
COc1ccc(/C=C/C(=O)c2ccncc2)c2ccccc12	21	2665	45*	6	1	29
COc1ccc(-c2cc(C(=O)O)c(C)o2)cc1OC	-5	20243*	1	0	5	-1
CC(C)Cn1c(CN2CCN(C(=O)c3ccco3)CC2)nc2c1c(=O)n(C)c(=O)n2C	-4	3835	0	0	-4	-21
C[C@@H]1CCN(C2CC2)S(=O)(=O)c2ccc(N3CC[C@H](O)C3)cc2O1	.	.	.	.	.	0
CCOC(=O)c1ccc(NC(=O)CN2C(=O)CSC2=O)cc1	1	22745*	1	1	1	-6
O=C1CC(c2ccccc2Cl)C2=C(COC2=O)N1 (stereo unspecified)	-1	23482*	0	2	7	2
CCn1c(SCC(=O)Nc2ccc(C(C)C)cc2)nnc1-c1ccc(C(C)(C)C)cc1	.	.	.	.	.	-5
Cc1ccc2c(c1)-c1c(cnn1CC(=O)NCCc1ccc(Cl)cc1)CO2	.	.	.	.	.	3
O=C(N/C(=C\c1ccc(Br)cc1)C(=O)N1CCOCC1)c1ccccc1Cl	0	5612	2	-9	2	-2
COc1ccc(NC(=O)COC(=O)c2ccc(-n3nc(C)cc3C)cc2)cc1OC	-6	7822	1	-1	.	15
COc1ccc(-c2nn3c(COc4ccccc4)nnc3s2)cc1OC	-4	17330*	-2	-3	4	-6
O=C(OC12CCCN(C1)/C(=C/c1ccccc1)C2)C1CCCC1 (stereo unspecified)	.	.	.	.	.	10
CC(C)Cn1c(SCc2nc3ccccc3c(=O)[nH]2)nc2ccccc2c1=O	0	19467*	2	1	4	-13
CCOc1ccc(OCC)c(NC(=O)CN2CCC(NC(=O)c3cccc(F)c3)CC2)c1	-2	20291*	0	-4	-1	-4
CCOc1ccc(NC(=O)CSc2nnc(C34CC5CC(CC(C5)C3)C4)n2C)cc1	-1	17197*	-2	0	0	-3
CN(CC#CC1=CCCCC1)/C(N)=N/C(=O)OCc1ccccc1	.	.	.	.	.	13
COc1cc(C(=O)NC2=NCCS2)cc(OC)c1OC	2	4305	0	2	-8	-3
O=C(CN1C(=O)COc2ccccc21)N(Cc1ccccc1)Cc1ccccn1	0	22246*	?	4	3	2
Cc1noc(C)c1COC(=O)CCOc1ccccc1	-1	17725*	-2	-4	-5	-6
SMILES	Anthrax LF prot	Autofluor counter	BoNT A protease	BoNT F protease	SARS 3CLpro inh	CCHF vOTU inh
Cc1[nH]n(-c2ccccc2)c(=O)c1C(=O)c1ccccc1	-6	3608	?	?	2	1
CCOc1cc(/C=N/NC(=O)COc2cccc(C)c2)ccc1OC(=O)c1cccs1	-4	9078	1	-1	-5	3
COc1ccc(CNC(=O)CCCn2c(SCC#N)nc3cc4c(cc3c2=O)OCO4)cc1	-1	21923*	3	0	-2	-2
O=C(COc1ccccc1C(=O)NCc1ccccc1)Nc1ccc(I)cc1	.	.	.	.	.	4
O=C(Nc1ccccc1)c1ccc(N2CCN(c3ccccn3)CC2)c(S(=O)(=O)N2CCOCC2)c1	-2	16676*	-1	-1	2	-3
O=C(NCc1cccnc1)C(C(=O)c1ccc(F)cc1)n1ccccc1=O (stereo unspecified)	0	22039*	?	1	-2	5
CC(=O)OC12CCCN(C1)/C(=C/c1cccc(N(C)C)c1)C2 (stereo unspecified)	.	.	.	.	.	-4
c1nc(N2CCOCC2)c2c3c(sc2n1)CCCC3	-1	23015*	0	-2	-2	-5
O=C(OCc1ccccc1)Oc1cncc(C(=O)O)c1	-6	16938*	-3	-5	-2	-1
COc1ccc(NC(=O)C23CC4CC(C2)CC(n2cnc(Br)n2)(C4)C3)cc1OC	-4	16534*	?	-4	6	-6
COC(=O)C1C(O)=C(C=Nc2ccccc2)C(=O)CC1(C)C (stereo unspecified)	-2	4070	0	-2	2	5
O=C(NCCc1c[nH]c2ccccc12)OCc1cn(Cc2ccccc2Cl)nn1	.	.	.	.	.	2
COc1cccc(NC(=O)N(CCCN2CCOCC2)C(C)c2cc3ccccc3o2)c1 (stereo unspecified)	1	21426*	3	4	-10	-14
O=C(Nc1c(-c2ccc(C(F)(F)F)cc2)nc2ncccn12)C1CC1	.	.	.	.	.	-60
COc1ccc(CC(=O)Nc2cccc(-c3nnc(-c4ccc(C)cc4)o3)c2)cc1OC	-8	6379	-1	-14	5	4
Cc1nnc2n(c1=O)C(CS(=O)(=O)c1ccccc1)CS2 (stereo unspecified)	-6	21322*	?	0	-3	-1
Cc1ccc(CN(C)C(=O)c2ccccc2Oc2ccccc2)o1	-2	21202*	3	5	4	2
CCCOc1ccc(C(=O)N/N=C/c2ccc(-c3ccc(S(=O)(=O)Nc4ncccn4)cc3)o2)cc1	-1	22659*	?	-9	3	0
CN(C)[C@@H]1CCN(c2cccc3c2S(=O)(=O)N2CC[C@H](C2)O3)C1	.	.	.	.	.	0
C/C(=N\NC(=O)Cc1cccs1)c1ccco1	.	.	.	.	.	-4
COC(=O)C1=C(C)NC(=O)CC1c1ccc(F)c(Br)c1 (stereo unspecified)	-1	23452*	?	1	0	.
COc1ccc(N2CCN(C(=O)C3CCC(Cn4c(=S)[nH]c5ccccc5c4=O)CC3)CC2)cc1 (stereo unspecified)	-8	17035*	-2	-9	0	8
O=C(CCNC(=O)c1ccc(Br)o1)NCc1ccc(Cl)cc1	-1	20990*	-1	-1	-7	-13
CCN(CC)S(=O)(=O)c1ccc(OC)c(NC(=O)/C=C/c2ccco2)c1	-4	5086	4	35*	-4	4
